This passage reports inhibition results from PubChem BioAssay AID588689 (Southern Research Specialized Biocontainment Screening …, 2011).

Molecules are shown by their SMILES. Screen size: about 340,000 compounds; about 1,000 (0.29%) were called active. Cut-off read from the data, not from the text of the source: inconclusive = inhibition above about 29% without an active follow-up result; inactive = below that. A selection follows. Results with a measured potency or affinity are listed apart.

This assay has as its target Genome polyprotein (Dengue virus type 2 (strain 16681-PDK53)) (UniProt P29991). Nature of the assay: Dengue-2 NS5 methyltransferase inhibitors, primary screen, biochemical, confirmation dose response (AID 588689). The following applies: Dengue-2 NS5 methyltransferase capping enzyme assay, at 25 µM, stronger effect = higher value.
The mark [1] stands for this setting: measured here: pilot screen replicate inhibition.

On to `O=C(N/N=C/c1cc(Br)c(Br)o1)c1cc2ccccc2o1`, for which the inhibition (as a rule, the change of the read-out against control, counted positive when it falls) was -5.43% (inactive). Same read-out and setting: the value for `O=C1CCC[C@@H]2C[C@@]3(C[C@@H]4CCN1[C@H]24)Nc1cc(Cl)ccc1NC3=NCc1ccccc1` was -11.9% (inactive); that for `O=C(NCCCc1ccccc1)c1cccc(NC(=O)C2CCCCC2)c1` was -8.46% (inactive).

Regarding `COc1ccc(C2=NN(C(=O)c3ccc(Cl)c([N+](=O)[O-])c3)C(c3ccccc3)C2)cc1` (configuration not stated), the inhibition is -4.55% (inactive). In the case of `Cc1ccc(NC(=S)NN2CCN(C)CC2)c(C)c1`, the inhibition is 3.57% (inactive).

With `Cn1c2cc(C#N)sc2c2cnn(Cc3ccc(F)cc3)c(=O)c21`, the inhibition is -9.27% (inactive). Also, the inhibition under setting [1] is -3.06%. Take `Cc1ccccc1-c1cc(C(=O)NCc2cccc(C(F)(F)F)c2)n(CC2CC(c3cccnc3)=NO2)n1` (configuration not stated): the inhibition was 5.79% (inactive).

Regarding `CCOc1ccccc1C=NNc1ccc([N+](=O)[O-])cn1`, the inhibition was -10.8% (inactive). Still for that read-out and setting: the value for `Cc1ccc(-c2cc(C(=O)N3CCC(C)CC3)c3ccccc3n2)cc1` was -0.67% (inactive). Regarding `COc1nnc(-c2ccccc2)s1`, the inhibition is -4.6% (inactive). Turning to `O=C(O)C1=CC[C@@H](c2ccc(Cl)cc2)N(S(=O)(=O)c2ccc(Cl)cc2)[C@H]1c1ccccc1`, the inhibition is 15.7% (inactive). Regarding `Cc1ccc(S(=O)(=O)N2[C@@H](c3ccc(Br)cc3)C(C(=O)O)=CC[C@H]2c2ccc(Cl)cc2)cc1`, the inhibition is 26.7% (inactive).

As for `CCCCC1CCC(C(=O)NCC(c2ccco2)N2CCOCC2)CC1` (configuration not stated), the inhibition is -3.1% (inactive). Still for that read-out and setting: next, `CCCCCn1c(=O)c(C(=O)OCC)c(O)c2ccccc21`: -0.68% (inactive); `CCCCn1c(=O)c(-c2ccccc2)c(O)c2ccccc21`: -4.09% (inactive).

Turning to `CCCCn1c(=O)c(C(=O)OCC)c(O)c2ccccc21`, the inhibition was 3.24% (inactive). On the same count and under the same terms, the value for `CCn1c(=O)c(-c2ccccc2)c(O)c2ccccc21` was 0% (inactive). `O=C1C(=Cc2ccncc2)CCCc2ccccc21`: the inhibition is -20.6% (inactive). `O=C(NC(=S)N1CCCCCC1)c1cccc([N+](=O)[O-])c1`: the inhibition was -2.29% (inactive). On the same count and under the same terms, the value for `O=C(Cn1cc(C(F)(F)F)ccc1=O)NCCc1ccc(Cl)cc1Cl` was -0.73% (inactive). Take `Cc1ccc(/C=C/C(=O)C2C(=O)c3ccccc3C2=O)cc1`: the inhibition was 13.3% (inactive). Still for that read-out and setting: next, `O=C(/C=C/c1ccccc1)C1C(=O)c2ccccc2C1=O`: -1.46% (inactive); `Cc1ccc(C)c(N2CCN(C(=O)C3CCCN(S(=O)(=O)c4c(C)noc4C)C3)CC2)c1` (configuration not stated): -2.75% (inactive). Still for that read-out and setting: the value for `O=C(NCCC1=CCCCC1)c1ccc(Cl)c([N+](=O)[O-])c1` was 0% (inactive).

For `O=C(O)c1ccc(NCCC2=CCCCC2)c([N+](=O)[O-])c1`, the inhibition is 5.44% (inactive). Consider `Nc1c(C(=O)N/N=C/c2ccccc2)cnn1-c1ccccc1`, for which the inhibition was 1.53% (inactive).

Consider `COc1ccc(C(=O)N/N=C(\C)c2ccc3c(c2)C2C=CCC2C(c2ccccc2)N3)cc1` (configuration not stated), for which the inhibition was 2.59% (inactive). Still for that read-out and setting: next, `COC(=O)c1ccc(C2Nc3ccc(/C(C)=N/NC(=O)C(OC)c4ccccc4)cc3C3C=CCC32)cc1` (configuration not stated): -4.05% (inactive); `COc1cccc(NS(=O)(=O)c2ccc3c(c2)CC(=O)N3)c1`: -6.98% (inactive).

With `CC(=O)c1ccc2c(c1)C1C=CCC1C(c1ccc(S(=O)(=O)N3CCOCC3)cc1)N2` (configuration not stated), the inhibition is 11.6% (inactive). On the same count and under the same terms, the value for `COc1cccc(NS(=O)(=O)c2ccc3c(c2)NC(=O)CC(=O)N3)c1` was -10.6% (inactive); that for `O=C(O)c1ccc2c(c1)C1C=CCC1C(c1cc3c(cc1Br)OCO3)N2` (configuration not stated) was 6.19% (inactive). Still for that read-out and setting: the value for `O=C(O)c1ccc(NS(=O)(=O)c2ccc3c(c2)OCCCO3)cc1` was -0.76% (inactive); that for `COc1ccc(NS(=O)(=O)c2ccc(NS(=O)(=O)c3cccc(C(=O)O)c3)cc2)cc1` was 0% (inactive). `COc1ccc(CN2C3CCCC2CC(NC(=O)Nc2ccccc2)C3)cc1` (configuration not stated): the inhibition is -8.9% (inactive). The same measure, in the same setting: next, `CCN(CC(=O)Nc1ccc2c(c1)OCCO2)S(=O)(=O)c1ccc(F)cc1`: -12.2% (inactive); `CCN(CC)S(=O)(=O)c1ccc(C(=O)NCCOC(=O)c2ccc(F)cc2F)cc1`: 8.01% (inactive).

As for `COc1ccccc1NS(=O)(=O)c1ccc2c(c1)OCCO2`, the inhibition was -2.93% (inactive). The same measure, in the same setting: the value for `Cc1ccc(S(=O)(=O)N2CCCCC2)cc1C(=O)NCc1ccc(S(N)(=O)=O)cc1` was 4.65% (inactive). For `COc1ccc(/C(O)=C2\C(=O)C(=O)N(CC3CCCO3)C2c2cc(OC)ccc2OC)cc1` (configuration not stated), the inhibition was -3.45% (inactive). With `O=C(NCCC1=CCCCC1)c1cnc2n(c1=O)CCS2`, the inhibition was 3.21% (inactive). Still for that read-out and setting: the value for `COc1ccccc1C(=O)NC(=O)COC(=O)Cc1n[nH]c(=O)c2ccccc12` was 3.6% (inactive); that for `COc1ccc(NS(=O)(=O)c2cc([N+](=O)[O-])ccc2N/N=C\c2c(C)[nH]c3ccccc23)cc1` was -20.6% (inactive). For `COc1ccc(S(=O)(=O)NCc2ccccn2)cc1Br`, the inhibition is 2.64% (inactive). Further, under setting [1], the inhibition was 3.33%. As to `CSC1=C(C#N)C(=O)NC(c2ccc(Cl)cc2)S1` (configuration not stated), the inhibition was -3.83% (inactive). As to `N#CC1=C(Nc2ccccc2Cl)SC(c2ccccc2O)NC1=O` (configuration not stated), the inhibition is -11.1% (inactive). Still for that read-out and setting: next, `Cc1c([N+](=O)[O-])cc(N2C(=O)C=CC2=O)cc1[N+](=O)[O-]`: 8.16% (inactive); `Cc1cc(N2C(=O)C=CC2=O)c([N+](=O)[O-])cc1C`: -13.6% (inactive). The same measure, in the same setting: next, `COc1ccc(-c2ccc(NS(=O)(=O)c3ccc([N+](=O)[O-])cc3)cc2)nn1`: 5.43% (inactive).

Consider `COc1ccc(-n2nc(C(=O)NCC(=O)NCC3CCCO3)c3ccccc3c2=O)cc1` (configuration not stated), for which the inhibition was -4.8% (inactive). Moreover, the inhibition under setting [1] was -2.44%. As for `Cc1ccc(C2(C(F)(F)F)NC(=O)N3N=C4CCCCCN4C3=C2C#N)cc1` (configuration not stated), the inhibition is 7.4% (inactive). As for `COc1ccc(/C=C2\SC(=S)N(CCCC(=O)Nc3ccccc3C(=O)O)C2=O)cc1OC`, the inhibition is -34.8% (inactive). With `CCOc1ccc(/C=C2/SC(=S)N(CCC(=O)Nc3ccc(C(=O)O)cc3)C2=O)cc1`, the inhibition was -7.39% (inactive). On the same count and under the same terms, next, `COc1ccc(/C=C2\SC(=S)N(CCC(=O)Nc3ccccc3C(=O)O)C2=O)cc1`: -2.62% (inactive); `COc1ccc(/C=C2/SC(=S)N(CCCC(=O)Nc3ccccc3C(=O)O)C2=O)cc1`: 12.5% (inactive); `Cc1ccc(/C=C2\SC(=S)N(CCCC(=O)Nc3ccccc3C(=O)O)C2=O)cc1`: 15.4% (inactive). On to `CCc1ccc(/C=C2\SC(=S)N(CCCC(=O)Nc3ccc(C(=O)O)cc3)C2=O)cc1`, for which the inhibition was 17.8% (inactive). On to `COc1ccc(CNC(=O)COC(=O)C(CCSC)NC(=O)c2ccco2)cc1OC` (configuration not stated), for which the inhibition is 0% (inactive). On the same count and under the same terms, the value for `O=C(c1cc(C2CC2)nn1-c1ccccc1)N1CCN(Cc2ccccc2F)CC1` was -3.6% (inactive); that for `Cc1cc(C(=O)COC(=O)c2n[nH]c(=O)c3ccccc23)c(C)n1C(C)C` was -4.04% (inactive). Still for that read-out and setting: the value for `CCOc1ccc(N(CC(=O)NC2CCCCC2C)S(=O)(=O)c2c(C)noc2C)cc1` (configuration not stated) was -4.39% (inactive); that for `O=C1C(=NO)CCCc2ccccc21` was -3.23% (inactive).

Regarding `O=C1/C(=N\O)Cc2ccccc21`, the inhibition is -5.15% (inactive).

For `O=C(O)CC1SC(N/N=C/c2ccc(Br)cc2)NC1=O` (configuration not stated), the inhibition is 3.06% (inactive).

Take `COc1ccc(OC)c(S(=O)(=O)N(C)CC(=O)N2CCCCC2)c1`: the inhibition was -7.78% (inactive). Still for that read-out and setting: the value for `CC(C)C1C(=O)N(Cc2cn(CCC3OCCO3)nn2)CCS(=O)(=O)N1Cc1ccc(-c2ccc(Cl)c(Cl)c2)cc1` (configuration not stated) was -2.32% (inactive); that for `Oc1ccc(/C=N/n2c(-c3ccccc3)n[nH]c2=S)cc1Br` was 13.5% (inactive); that for `CN=c1scc(C)n1/N=C/c1cc(Br)c(O)c(Br)c1` was -1.49% (inactive). For the compound `Cc1c(Br)c(O)c(Br)c(O)c1/C=N/n1c(-c2ccccc2)n[nH]c1=S`, the inhibition was 21.5% (inactive).

In the case of `Oc1c(Br)cc(Br)cc1/C=N/n1c(-c2ccccc2)n[nH]c1=S`, the inhibition is -12.7% (inactive). Same read-out and setting: the value for `COc1ccccc1N1C(=O)CC(N2CCN(c3ccc(F)cc3)CC2)C1=O` (configuration not stated) was -6.31% (inactive).

For `O=C(CN(Cc1ccccc1Cl)C(=O)c1csnn1)NCc1ccc2c(c1)OCO2`, the inhibition is -1.47% (inactive). Turning to `Cc1nc2nc(-c3ccccc3)cn2nc1C`, the inhibition is -1.38% (inactive).

For the compound `Cc1ccc(-c2cn3nc(C)c(C)nc3n2)cc1`, the inhibition is -9.37% (inactive).

Take `COc1ccc(C(=O)N(CC(=O)NC(C)(C)C)c2ccc3c(c2)OCCO3)cc1OC`: the inhibition is -3.24% (inactive). Same read-out and setting: the value for `Cn1c(-c2ccccc2)cc(=NNS(C)(=O)=O)c2cc(S(=O)(=O)O)ccc21` was 7.43% (inactive); that for `Oc1ccc(CN2CCCCC2)nc1-c1ccccc1` was -3.27% (inactive). With `Oc1ccc2ccccc2c1CN1CCCCC1`, the inhibition was -0.78% (inactive).

As for `c1ccc(-c2ccc(-c3csnn3)cc2)cc1`, the inhibition was 0.69% (inactive). As for `CCOc1ccc(S(=O)(=O)Nc2ccccc2SC)cc1`, the inhibition was 6.41% (inactive). For `COc1ccc(S(=O)(=O)c2c(C)c(NS(=O)(=O)c3ccccc3)cc(C)c2O)cc1`, the inhibition is -5.22% (inactive). Same read-out and setting: the value for `COc1ccc(S(=O)(=O)Nc2ccc(O)c3ccccc23)cc1` was 70.6% (inactive); that for `CCOC(=O)c1ccccc1NS(=O)(=O)c1ccc(OCC)cc1` was -6.45% (inactive).

In the case of `CC1(c2ccc(Cl)cc2)NC(=O)N(CC(=O)NCCC2=CCCCC2)C1=O` (configuration not stated), the inhibition was -2.9% (inactive). Still for that read-out and setting: the value for `COc1ccc(-n2c(=S)[nH]c3cc(C(=O)Nc4cc(C(N)=O)ccc4OC)ccc3c2=O)c(OC)c1` was -13.4% (inactive); that for `COc1cc(N)c(Cl)cc1C(=O)OCC(=O)NC1CCCC1` was -6.23% (inactive); that for `CC(C)c1ccc(NC2CCCN(C(=O)CN3CCCC3=O)C2)cc1` (configuration not stated) was -7.87% (inactive). `C=CCNC(=S)NNC(=O)c1csc(C)c1CC`: the inhibition is 2.43% (inactive). Same read-out and setting: next, `CCOc1ccc(NC(=O)CN(C)C(=O)C2=COCCO2)cc1OCC`: -3.6% (inactive).
